Source: PubChem
Shown is part of a subset that was picked to be rich in hits.
Pf Dd2 inh = qHTS Primary assay for Inhibitors of Plasmodium falciparum Dd2 growth in vitro; P. falciparum Dd2 growth, SYBR Green, 72 h; Potency, µM (top dose mostly 28.9 µM), for inactives: at the highest dose activity, negative = inhibition, hits mostly inhibitors; 120,000 compounds, 4.3% hits; AID 1347417, 2020; active means well fitted inhibition curve with a large enough effect;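 further: plate controls were DMSO vehicle for no effect and reference drug for full effect; nearly all actives have a fitted effect of over 65% in size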
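Infected erythrocytes (Dd2, 0.3% parasitemia, 2.5% hematocrit final) are added to compound in RPMI-1640/Albumax II medium, grown 72 h at 37C in low oxygen, then lysed with saponin/Triton-X containing SYBR Green and read by fluorescence.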
* marks the source's active call; other numbers are inactive results; i = inactive; [ ] = another dose, or the depositor's remark. Potency means the concentration at half of the fitted maximal effect.

SMILES | Pf Dd2 inh
O=C(Cc1ccccc1Cl)Nc1cccc(-c2nnc3n2CCCC3)c1 | 7.1µM*
Cc1ccccc1Cn1c(=O)n(Cc2ccco2)c(=O)c2oc3ccccc3c21 | 9%
O=C(COc1ccc(F)cc1)NCC(=O)N1CCN(c2ccccn2)CC1 | -22%
CN1C[C@@H](NC(=O)c2ccc(F)cc2)C[C@H]1c1nc(-c2ccncc2)no1 | i
Oc1ccccc1CN1CCNc2cnc(OCc3cccnc3)cc2C1 | i
COc1ccc(-c2cc(N3CCCN(C(=O)Cc4c(F)cccc4Cl)CC3)n[nH]2)cc1 | i
Cc1nc2n(c1C(=O)NCC1CC1)CCC(Nc1ccc(F)cc1)C2 (configuration not stated) | -25%[44.1 µM]
CC(=O)N1CCC(NC2(Cc3cc(COc4ccccc4)on3)COC2)CC1 | -1%[44.1 µM]
CCC1Oc2ccc(NC(=O)c3ccccc3F)cc2CN(Cc2ccc3c(c2)OCO3)C1=O (configuration not stated) | i
CC(C)c1ccc(C(=O)N2CC3CC(C2)[C@H]2CCCC(=O)N2C3)cc1 (some centres not stated) | -7%
COc1cc(OC)cc(C(=O)NCC2CCCN(C(=O)C3=C(C)OCCO3)C2)c1 (configuration not stated) | -6%
CC[C@H]1CN(C(=O)Nc2cccc(C(F)(F)F)c2)CC[C@H]1CC(=O)NCc1ccc(OC)cc1 | i
COc1ccc(CCc2nc3nccc(-c4cc(OC)c(OC)c(OC)c4)n3n2)cc1 | -14%
CNC(=O)C1(N2CCC[C@H]2C(=O)N2CCOCC2)COC1 | 1%[44.1 µM]
CC(=O)N1CCC2(CC1)CN(C(=O)CN(C)C)Cc1ccccc1O2 | 43%
CN(C1CCCCC1)S(=O)(=O)c1ccc2c(c1)c(=O)c(C(=O)N1CCN(c3ccc(F)cc3)CC1)cn2C | 60%
Cn1ccc2c(C(=O)NCc3cccnc3)nc(-c3ccccc3C#N)cc21 | i
CN(CC1(C)CCOCC1)C(=O)c1ccnn1C | -22%
O=C1Nc2ccc(-c3ccsc3)cc2C(=O)N2CCN(C(=O)CO)C[C@H]12 | -25%[44.1 µM]
Cc1nn(C)c(C)c1CCN(C)C(=O)[C@H]1CN(Cc2ccccc2)C[C@H]1C(=O)O | i
O=C(Nc1ccc2nc(SCC(=O)N3CCOCC3)sc2c1)c1cccc(Br)c1 | -6%
O=C1NC2(CCN(Cc3ccc(OC(F)(F)F)cc3)CC2)COc2ccccc21 | 2.2µM*
Cc1ccc(C(=O)Nc2ccccc2)cc1S(=O)(=O)N1CCCC1 | -20%
COc1ccc(CN2CCC3(C2)C(=O)N(c2ccccc2)c2ccccc23)cc1 (configuration not stated) | 8.9µM*
Cc1cc2c(n1-c1ccc(C(=O)NCCc3ccccc3)cc1)CCC(C)C2 (configuration not stated) | -21%
SMILES | Pf Dd2 inh
COc1ccc(C(CNC(=O)c2oc3ccc(C)cc3c2C)N2CCOCC2)cc1 (configuration not stated) | -19%
Cc1c(C(=O)NCCN(C)C)oc2c1-c1nn(Cc3cccc(Cl)c3)cc1CC2 | -7%
COc1ccc(-c2nc(C)nc3c2CN(C(=O)c2ccc4c(c2)OCO4)CC3)cc1 | -12%
Cc1ccc2nc(N(Cc3cccnc3)C(=O)CCS(=O)(=O)c3ccccc3)sc2c1 | i
CCc1ccc(S(=O)(=O)c2cn(C)c3cc(OC)c(OC)cc3c2=O)cc1 | i
COc1ccc(C(=O)NCCn2ccn3nc(-c4cc(C)ccc4C)cc3c2=O)cc1 | -19%
O=C(NCc1ccco1)C1CCN(C(=O)c2ncn3c2COC(c2ccccc2)C3)CC1 (configuration not stated) | -15%
CCC(=O)N1CCc2cc(Br)cc(S(=O)(=O)N3CCC(C(=O)Nc4ccc(OC)cc4)CC3)c21 | -27%
O=C(c1ccccc1)N1CCC(Cc2noc(C3CC3)n2)C1 (configuration not stated) | i
CCn1cc(S(=O)(=O)N2CCC(c3noc(-c4cnccn4)n3)C2)cn1 (configuration not stated) | 68%[5.79 µM]
CCN(CC)C(=O)[C@@H]1CCC[C@@H](NCc2nccs2)CN(C)C(=O)C1 | -11%[44.1 µM]
CCOC(=O)c1c(C)n(-c2ccccc2)c2ccc(OC(=O)COc3ccccc3)cc12 | 43%
CCOC(=O)c1ccc(NC(=O)C2CCCN(c3ncnc4onc(-c5ccc(F)cc5)c34)C2)cc1 (configuration not stated) | 8.9µM*
Cc1c(O)cccc1C(=O)N1CCCN(Cc2ccc(F)cc2)C(C(C)C)C1 (configuration not stated) | 4µM*
CCNC(=O)N1CCC(c2nnc(CN3CCCC3)n2CC)CC1 | 3%
COc1cccc(NS(=O)(=O)c2ccc3c(c2)[C@H]2C=CC[C@H]2[C@@H](c2ccccc2Cl)N3)c1 | 10µM*
O=C(C1CCc2nnc(-c3ccc(Cl)cc3Cl)n21)N1CCCC1 (configuration not stated) | -2%
CC(C)(C)CNCC1(O)CCCN(Cc2cccc(F)c2F)C1=O (configuration not stated) | 4.5µM*
Cc1cc(C(F)(F)F)nn1CC(=O)N1CCN2CCS(=O)(=O)N(C3CC3)C(=O)C2C1 (configuration not stated) | 4%
O=C1CC2CCN(Cc3ccc(F)c(F)c3F)CC2CCN1 (configuration not stated) | 19%
CNC(=O)[C@@H]1C[C@H](Oc2ccccc2)CN1C(=O)c1ccc2ncccc2c1 | i
CC1=C[C@@H](CNC(=O)c2ccccc2)[C@H](C(C)C)C[C@H]1CC(=O)N1CCCC1 | 11µM*
CCN1Cc2nc(OC)c(CNC(=O)[C@H](O)C3CCCCC3)cc2C1=O | -20%
CC1Oc2ccc(NC(=O)Cc3cccs3)cc2CN(Cc2ccc(Cl)cc2)C1=O (configuration not stated) | i
O=C1CCN(S(=O)(=O)c2ccccc2)CCCC(C(=O)NC2CC2)CCN1 (configuration not stated) | 3%
SMILES | Pf Dd2 inh
CCCCc1cn(C[C@H]2CC3CCN2C[C@@H]3C(=O)NCc2ccc3c(c2)OCO3)nn1 (some centres not stated) | i
COc1ccccc1C(=O)Nc1c(C(=O)N2CCN(c3ccc(F)cc3)CC2)oc2ccccc12 | 50%
CCOc1ccccc1NC(=O)Nc1cc2c(cc1N1CCCCC1)n(CC)c(=O)n2CC | 11µM*
O=C(NCC(c1cccnc1)N1CCN(Cc2ccccc2)CC1)C(=O)Nc1ccc(Cl)cc1 (configuration not stated) | 14µM*
CCc1ccc(NC(=O)C(=O)NCC(c2cccnc2)N2CCN(C)CC2)cc1 (configuration not stated) | -16%
Cc1noc([C@@H]2CC(F)(F)CN2C(=O)c2ccoc2C)n1 | i
CC(=O)c1cc(CN2CCCC(C(=O)c3cccc(OC(C)C)c3)C2)cs1 (configuration not stated) | -13%
COc1ccc(NC(=O)CCSc2nc(-c3ccc(OC)cc3)cc(C(F)(F)F)n2)cc1 | -22%
CCOc1ccccc1NC(=O)c1c(NCc2sccc2C)sc2c1CCC(C)C2 (configuration not stated) | 5.6µM*
COc1cc(C(=O)N2C[C@@H](C)[C@@](C)(O)C2)ccn1 | -9%
COc1ccc([C@@H](NC(=O)c2ccc3nccn3c2)C2CC(O)C2)cn1 (some centres not stated) | -9%
Cc1cccc(Cn2c(SCc3ccc(C(=O)NC4CCCCC4)cc3)nc3cccnc32)c1 | 10µM*
CS(=O)(=O)N1CCC2(C1)OC(=O)Nc1ccccc12 (configuration not stated) | 24%[44.1 µM]
CCOc1ccc2oc(=O)cc(CN3CCN(C(=O)c4cccc(Cl)c4)CC3)c2c1 | i
COc1ccc(-c2nc(C)nc3c2CCN(C(=O)c2ccccn2)CC3)cc1 | 0%
Cc1cc(C(=O)N2CC3CC(C2)[C@H]2CCCC(=O)N2C3)no1 (some centres not stated) | -1%
COc1ccc(C2(C(=O)N3CCC4(CCCN(C)C4=O)C3)CCCC2)cc1 (configuration not stated) | -8%
O=C(C1CC2(CCNCC2)CN1)N1CCN(c2nc3ccccc3o2)CC1 (configuration not stated) | 25%
O=C1NCCCCCCN(Cc2ccncc2)[C@@H]2CN(S(=O)(=O)c3ccccc3)CC[C@H]12 | 10µM*
COc1ccc(C(=O)N2CCCC(c3nc(-c4ccccc4)no3)CCNC(=O)CC2)c(OC)c1 (configuration not stated) | 7.1µM*
O=C(Cc1c[nH]c2ncc(-c3ccc(Oc4ccccc4)cc3)cc12)NCc1cccnc1 | 8.9µM*
CS(=O)(=O)c1ccc(CN2CC[C@H](c3nc4ncccc4[nH]3)C2)cc1 | -23%[44.1 µM]
COc1ccc(-c2nc(C)nc3c2CCN(Cc2cncs2)CC3)cc1 | i
